Laboratory results as given in PubChem BioAssay (NCATS).
Results filed as inconclusive are left out. Entries that show only a call come without a potency. The source made the active and inactive calls. Calls follow the shape of the dose curve; as a rule, active = well fitted curve in the direction sought with a large enough effect; inconclusive = small, poorly fitted or top-dose-only effect, or another doubt; inactive = no such curve, though single readings can be large; an effect the other way counts as inactive or inconclusive.

How the values were obtained:
[1] = test system: Zika virus NS2B-NS3 protease; assay: Primary screen GU AMC qHTS for Zika virus inhibitors (AID 1347154); also: nearly all actives have a fitted effect of over 70% in size
Summary of the method: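 Fluorogenic AMC-substrate cleavage by noncovalent NS2B-NS3 protease complex (25 nM, pH 8.0 Tris buffer with Tween 20) followed for 15 minutes at room temperature (~20% conversion). Percent inhibition from ex340/em450 signal change, fitted by 4-parameter Hill equation.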

[2] = qHTS to identify inhibitors of the type 1 interferon - major histocompatibility complex class I in skeletal muscle: primary screen against the NCATS Mechanism Interrogation Plate v5.0 (MIPE) Libary (AID 1347411); also: nearly all actives have a fitted effect of over 65% in size
Summary of the method: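 HLA-B HiBit myoblasts, dexamethasone-free medium + 4 ng/ml IFN-b, 24 h compound, 11-pt 1:3 from 46 uM final. Readout: Nano-Glo HiBiT lytic luminescence after 10 min lysis, RT.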
Potency is read from the fitted curve at half-maximal effect.

| SMILES | Potency [1] | Potency [2] |
| --- | --- | --- |
| CCC[C@H](N[C@@H](C)C(=O)N1[C@@H]2CCCC[C@H]2C[C@H]1C(=O)O)C(=O)OCC | inactive | inactive |
| CC[C@@H]([C@H](C)O)n1ncn(-c2ccc(N3CCN(c4ccc(OCC5CO[C@@](Cn6cncn6)(c6ccc(F)cc6F)C5)cc4)CC3)cc2)c1=O (stereo partly specified) | inactive | inactive |
| CC(C)(F)C[C@H](N[C@@H](c1ccc(-c2ccc(S(C)(=O)=O)cc2)cc1)C(F)(F)F)C(=O)NC1(C#N)CC1 | inactive | inactive |
| CCOC(=O)c1c(CSc2ccccc2)n(C)c2cc(Br)c(O)c(CN(C)C)c12 | inactive | inactive |
| CCOc1ccccc1N=Nc1c(C)[nH]n(-c2nc(-c3ccccc3)cs2)c1=O | inactive | inactive |
| CN1CC(=O)NC1=NC(=O)Nc1cccc(Cl)c1 | inactive | inactive |
| COc1cc2c(cc1OC)CC(=O)N(CCCN(C)C[C@H]1Cc3cc(OC)c(OC)cc31)CC2 | inactive | inactive |
| NCC1CCC(C(=O)O)CC1 (stereo unspecified) | inactive | inactive |
| O=C(O)c1ccc(O)c2ncc(N3CCOCC3)cc12 | inactive | inactive |
| Cc1ccc(S(=O)(=O)Nc2nc3ccccc3nc2Nc2ccc3nsnc3c2)cc1 | inactive | inactive |
| CC1CNc2c(cccc2S(=O)(=O)N[C@@H](CCCN=C(N)N)C(=O)N2CC[C@@H](C)C[C@@H]2C(=O)O)C1 (stereo partly specified) | inactive | inactive |
| CCCC1OC2C[C@@H]3[C@H]4CCC5=CC(=O)C=C[C@]5(C)[C@H]4C(O)C[C@]3(C)[C@]2(C(=O)CO)O1 (stereo partly specified) | inactive | inactive |
| CN(C(Cc1ccc(OS(=O)(=O)c2cccc3cnccc23)cc1)C(=O)N1CCN(c2ccccc2)CC1)S(=O)(=O)c1cccc2cnccc12 (stereo unspecified) | inactive | inactive |
| COC(=O)[C@H](c1ccccc1Cl)N1CCc2sccc2C1 | inactive | inactive |
| CCC(=O)NCC[C@@H]1CCc2ccc3c(c21)CCO3 | inactive | inactive |
| CC(C)(CO)[C@@H](O)C(=O)NCCC(=O)O | inactive | inactive |
| CC[C@H](C)C(=O)O[C@H]1C[C@H](O)C=C2C=C[C@H](C)[C@H](CC[C@@H](O)C[C@@H](O)CC(=O)O)[C@H]21 | inactive | inactive |

| SMILES | Potency [1] | Potency [2] |
| --- | --- | --- |
| O=C(O)c1nc(=O)[nH]c(=O)[nH]1 | inactive | inactive |
| CNC(=O)[C@H](Cc1ccccc1)NC(=O)[C@H](CC(C)C)[C@H](CSc1cccs1)C(=O)NO | inactive | inactive |
| N[C@@H](CC(=O)N1CCn2c(nnc2C(F)(F)F)C1)Cc1cc(F)c(F)cc1F | inactive | inactive |
| COc1cc2ncn(-c3cc(OCc4ccccc4S(C)(=O)=O)c(C#N)s3)c2cc1OC | inactive | inactive |
| Cc1cccc(Nc2nc(N[C@@H]3CCCC[C@H]3N)ncc2C(N)=O)c1 | inactive | 13.1 µM (active) |
| CCC(c1ccc(O)cc1)C(CC)c1ccc(O)cc1 (stereo unspecified) | inactive | inactive |
| N#Cc1c(N(CC(=O)O)CC(=O)O)sc(C(=O)O)c1CC(=O)O | inactive | inactive |
| NCc1c[nH]c(=S)n1[C@H]1CCc2c(F)cc(F)cc2C1 | inactive | inactive |
| OC1CCC(Nc2ncc3nc(Nc4c(F)cc(F)cc4F)n([C@@H]4CCOC4)c3n2)CC1 (stereo partly specified) | 24.1 µM (active) | inactive |
| COC1CCC(C(=O)c2ccc3nc4c(cc3c2)CCCO4)CC1 (stereo unspecified) | inactive | inactive |
| COc1ccc2c(c1)c(C1=C(c3c[nH]c4ccccc34)C(=O)NC1=O)cn2CCCN(C)C | inactive | 20.8 µM (active) |
| N#Cc1ccc(Oc2ccc3c(c2)COB3O)cc1 | inactive | inactive |
| O=C1CCCC(=O)C1C(=O)c1ccc(C(F)(F)F)cc1[N+](=O)[O-] | inactive | inactive |
| O=c1[nH]nc(OCCCc2ccc(Cl)cc2)c(NCc2cccnc2)c1Br | inactive | inactive |
| COc1cc2nccc(Oc3ccc(NC(=O)Nc4ccc(F)cc4F)c(F)c3)c2cc1OC | inactive | 10.4 µM (active) |
| CC(NCCc1ccc(O)cc1)C(O)c1ccc(O)cc1 (stereo unspecified) | inactive | inactive |
